The values that follow come from PubChem BioAssay (Tox21).

The nature of experiment [1]: qHTS assay to identify small molecule antagonists of the sonic hedgehog signaling (Shh) pathway (AID 1259369; calls by dose curve; also: nearly all actives have a fitted effect of over 45% in size; also: potency is read from the fitted curve at half-maximal effect). Summed up: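 Inhibition of Shh signalling is measured as reduced Gli1-response-element firefly luciferase output in an NIH/3T3-derived stable reporter clone stimulated with conditioned medium for 24hr.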
A short description of experiment [2]: qHTS assay to identify small molecule agonists of the androgen receptor (AR) signaling pathway in the presence of an antagonist - cell viability counter screen (AID 1259379). Also: nearly all actives have a fitted effect of over 25% in size. Also: potency is read from the fitted curve at half-maximal effect. Summed up:
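Fluorescence from CellTiter-Fluor, added after 15 hr and read 1 hr later, gave cell viability. Cells were MDA-kb2 exposed to compounds (15 concentrations) in the presence of 3.0uM nilutamide at 37C, 0% CO2.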
(In general: In qHTS, concentration-response curves come from the screen itself.)

A short description of experiment [3]: qHTS assay to identify small molecule agonists of the estrogen receptor beta (ER-beta) signaling pathway - cell viability counter screen (AID 1259380). Also: nearly all actives have a fitted effect of over 30% in size. Also: potency is read from the fitted curve at half-maximal effect. The procedure, abridged: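 Same-well viability counter screen. Cells: ER-beta-UAS-bla HEK293T, plated 6 hr before compound, in 2% charcoal-stripped FBS. Compound exposure 16 hr, 37C; viability by CellTiter-Glo luminescence after 30 min at room temperature.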

The nature of experiment [4]: qHTS assay to identify small molecule antagonists of the estrogen receptor beta (ER-beta) signaling pathway - cell viability counter screen (AID 1259382). Also: nearly all actives have a fitted effect of over 55% in size. Also: potency is read from the fitted curve at half-maximal effect. Summed up: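 Following a 6 hr plating period, HEK293T cells carrying a UAS-driven beta-lactamase reporter under ER-beta control received compounds and 1nM E2 (final). After 16 hr at 37C and 2 hr substrate loading, CellTiter-Glo luminescence indicated viability.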

For experiment [5], the target named is Estrogen receptor (Homo sapiens) (UniProt P03372). As to the kind of experiment: qHTS assay to identify small molecule agonists of the estrogen receptor alpha (ER-alpha) signaling pathway in the presence of an antagonist (AID 1259383; calls by dose curve; also: top concentration of the series differs between compounds; nearly all actives have a fitted effect of over 15% in size). The procedure, abridged:
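Cells are hormone-deprived for 5 days (charcoal-stripped FBS, no phenol red), plated for 24hr, spiked with 10.0nM ICI-182,780, then dosed at 15 concentrations. After 22hr at 37C, ONE-Glo luminescence reports ERE-luciferase activity.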

A short description of experiment [6]: qHTS assay to identify small molecule agonists or antagonists of the thyroid stimulating hormone receptor (TSHR) signaling pathway - wild type cell line counter screen (AID 1259384; calls by dose curve). Summed up: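 Wild-type HEK293 cells were plated 18 h at 37 C/5% CO2, pin-dosed with compound plus Ro20-1724 medium, held 30 min at room temperature, then given cAMP-d2 and anti-cAMP-cryptate; fluorescence was read after 1 h. Fifteen concentrations, triplicate.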

Experiment [7] concerns the target Thyrotropin receptor (Homo sapiens) (UniProt P16473). As to the kind of experiment: qHTS assay to identify small molecule antagonists of the thyroid stimulating hormone receptor (TSHR) signaling pathway (AID 1259385; calls by dose curve; also: nearly all actives have a fitted effect of over 20% in size). The procedure, abridged:
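TSHR-HEK293 cells were plated and held 18 h at 37C/5% CO2, then given compound plus Ro20-1724 and stimulated with TSH at 1.5 ng/mL final. After 30 min at room temperature, cAMP was detected with cAMP-d2/anti-cAMP-cryptate (1 h) by fluorescence.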

Experiment [8] is described as follows: qHTS assay to identify small molecule agonists of the estrogen receptor alpha (ER-alpha) signaling pathway in the presence of an antagonist - cell viability counter screen (AID 1259386).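 Also: cells exposed to compounds for 22 h at 37 °C before the viability read; nearly all actives have a fitted effect of over 30% in size.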 Also: potency is read from the fitted curve at half-maximal effect. Summed up: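 Cells are starved of estrogens for 5 days in charcoal-stripped serum, seeded for 24hr and co-treated with ICI-182,780 (10.0nM final) and test compounds. After 22hr at 37C, viability is read as CellTiter-Fluor fluorescence.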

Experiment [9] concerns the target Progesterone receptor (Homo sapiens) (UniProt P06401). As to the kind of experiment: qHTS assay to identify small molecule agonists of the progesterone receptor (PR) signaling pathway (AID 1346784; calls by dose curve; also: nearly all actives have a fitted effect of over 30% in size). The procedure, abridged: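 Compounds were tested for PR agonism in HEK 293T cells bearing a beta-lactamase gene under UAS control. Treatment lasted 16 hr at 37C; signal came from fluorescence of a FRET substrate.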

Experiment [10] shares this target. The experiment is described as follows: qHTS assay to identify small molecule antagonists of the progesterone receptor (PR) signaling pathway (AID 1346795; active = well fitted inhibition curve with a large enough effect in the signal ratio in the repeat runs, not every such curve was filed as active; the % refers to the signal ratio). The procedure, abridged: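 In HEK293T cells bearing the PR-UAS-bla reporter, compound effects on promegestone-driven (1 nM) beta-lactamase expression are assessed after 16 hr using a fluorescent FRET substrate incubated 2 hr at room temperature.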

Experiment [11] is described as follows: qHTS assay to identify small molecule antagonists of the progesterone receptor (PR) signaling pathway - cell viability counter screen (AID 1346798). Also: series mostly up to about 92 µM; nearly all actives have a fitted effect of over 50% in size. The procedure, abridged:
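Following a 4 hr attachment, PR-UAS-bla HEK293T cells in charcoal-stripped FBS medium were exposed to compounds with R5020 for 16 hr; CellTiter-Glo was added and luminescence read after 30 min at room temperature.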

A short description of experiment [12]: qHTS assay to identify small molecule agonists of the progesterone receptor (PR) signaling pathway - cell viability counter screen (AID 1346799; calls by dose curve; also: nearly all actives have a fitted effect of over 45% in size). The procedure, abridged: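 Here, 3,000 PR-UAS-bla HEK293T cells per well were treated with compounds for 16 hr after a 6 hr preincubation at 37C and 5% CO2; cell viability is the CellTiter-Glo luminescence signal.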

Experiment [13] is described as follows: qHTS assay to identify small molecule antagonists of the TGF-beta/Smad signaling pathway - cell viability counter screen (AID 1346824). Also: nearly all actives have a fitted effect of over 50% in size. The procedure, abridged: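 SBE-bla HEK 293T cells were plated overnight at 37 C, then given compounds in DMSO plus TGF-beta1 (added as 0.25 ng/mL solution) for 5 hr. After the bla read, CellTiter-Glo was added to the same wells and luminescence read after 30 min at room temperature.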

Experiment [14] in a line: qHTS assay to identify small molecule agonists of the TGF-beta/Smad signaling pathway - cell viability counter screen (AID 1346829). Also: top concentration of the series differs between compounds; nearly all actives have a fitted effect of over 45% in size. The procedure, abridged: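 Compound-treated SBE-bla HEK 293T cells (5 hr, 37 C) were assessed for viability with CellTiter-Glo in parallel with the reporter read.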
Experiment [15] can be described thus: qHTS assay to identify small molecule agonists of the TGF-beta/Smad signaling pathway (AID 1346859; active = well fitted activation curve with a large enough effect in the signal ratio in the repeat runs, not every such curve was filed as active; the % refers to the signal ratio; also: series mostly up to about 77 µM). The procedure, abridged: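 Each well held 4,000 SBE-bla HEK 293T cells incubated overnight before compound addition; 5 hr later the cleavable FRET substrate went on for 2 hr at room temperature, and fluorescence was read at two emissions.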
Experiment [16] addresses Thyrotropin-releasing hormone receptor (Homo sapiens) (UniProt P34981). The experiment is described as follows: qHTS assay to identify small molecule agonists of the thyrotropin-releasing hormone receptor (TRHR) signaling pathway (AID 1346891; calls by dose curve; also: series mostly up to about 58 µM). Summed up: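 Screening of agonists relied on calcium signalling in HEK293 cells expressing human TRHR: dye loading 2 h at 37 °C preceded compound addition and a 3-min fluorescence time course.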

Experiment [17] deals with Estrogen receptor beta (Homo sapiens) (UniProt Q92731). The experiment is described as follows: qHTS assay to identify small molecule agonists of the estrogen receptor beta (ER-beta) signaling pathway (AID 1259377; active = well fitted activation curve with a large enough effect in the signal ratio in the repeat runs, not every such curve was filed as active; the % refers to the signal ratio). The procedure, abridged:
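Read-out: beta-lactamase FRET fluorescence. Cell line: ER-beta-UAS-bla HEK293T in 2% charcoal-stripped FBS. Exposure: 16 hr at 37C. Substrate step: 2 h at room temperature.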

Experiment [18] concerns the target Androgen receptor (Homo sapiens) (UniProt P10275). The experiment is described as follows: qHTS assay to identify small molecule agonists of the androgen receptor (AR) signaling pathway in the presence of an antagonist (AID 1259381; calls by dose curve; also: nearly all actives have a fitted effect of over 15% in size). The procedure, abridged:
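Cells are MDA-kb2 (human breast carcinoma, MMTV-luc, AR/GR responsive). Nilutamide is present at 3.0uM final throughout; compounds are added at 15 concentrations and incubated 16hr at 37C before ONE-Glo luminescence detection.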

Experiment [19] deals with Thyrotropin-releasing hormone receptor (Homo sapiens) (UniProt P34981). As to the kind of experiment: qHTS assay to identify small molecule antagonists of the thyrotropin-releasing hormone receptor (TRHR) signaling pathway (AID 1346877; active = well fitted inhibition curve with a large enough effect in the repeat runs, not every such curve was filed as active; also: series mostly up to about 51 µM). The procedure, abridged:
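Cells (TRHR-HEK293) are plated and kept 18 h at 37 °C/5% CO2. A calcium-sensitive dye is added for 2 h, compound follows for 5 min at room temperature, and TRH is then given at 1 nM final.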

Several values for one entry are separate records, joined by “and”; a condition that tells them apart may be missing. Identical values can stand only once. Results filed as inconclusive are left out. Activity calls are given as the source filed them. Unless noted, calls follow the shape of the dose curve; as a rule, active = well fitted curve in the direction sought with a large enough effect in the repeat runs; inconclusive = weak or mixed curves; inactive = no such curve, though single readings can be large; an effect the other way counts as inactive or inconclusive.

Androgen receptor (Homo sapiens), sequence (P10275 whole entry, looked up): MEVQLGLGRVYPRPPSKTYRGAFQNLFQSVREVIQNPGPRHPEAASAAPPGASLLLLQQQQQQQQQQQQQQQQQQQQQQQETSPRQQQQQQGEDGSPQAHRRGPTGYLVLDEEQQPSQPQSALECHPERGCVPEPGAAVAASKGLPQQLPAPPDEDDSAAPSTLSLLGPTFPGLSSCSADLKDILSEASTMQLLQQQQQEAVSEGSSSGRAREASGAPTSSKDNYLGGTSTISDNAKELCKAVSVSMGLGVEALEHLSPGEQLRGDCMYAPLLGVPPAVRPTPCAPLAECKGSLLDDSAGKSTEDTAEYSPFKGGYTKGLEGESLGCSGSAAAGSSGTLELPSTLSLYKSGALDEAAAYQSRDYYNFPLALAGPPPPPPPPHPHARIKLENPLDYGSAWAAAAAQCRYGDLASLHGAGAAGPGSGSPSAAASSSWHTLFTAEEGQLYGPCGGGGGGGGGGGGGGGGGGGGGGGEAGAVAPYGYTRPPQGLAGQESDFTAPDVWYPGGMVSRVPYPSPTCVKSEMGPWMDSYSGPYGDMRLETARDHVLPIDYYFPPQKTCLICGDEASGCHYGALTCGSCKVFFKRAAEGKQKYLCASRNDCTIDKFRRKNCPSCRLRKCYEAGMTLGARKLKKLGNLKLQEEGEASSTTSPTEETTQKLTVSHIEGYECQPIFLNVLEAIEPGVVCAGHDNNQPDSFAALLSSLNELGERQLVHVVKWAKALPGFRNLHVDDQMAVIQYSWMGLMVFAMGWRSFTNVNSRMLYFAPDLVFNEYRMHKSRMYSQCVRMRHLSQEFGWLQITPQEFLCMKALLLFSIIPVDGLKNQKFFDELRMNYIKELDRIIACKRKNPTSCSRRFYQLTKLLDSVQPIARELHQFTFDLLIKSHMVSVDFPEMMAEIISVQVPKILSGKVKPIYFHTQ
Estrogen receptor (Homo sapiens), sequence (P03372 whole entry, looked up): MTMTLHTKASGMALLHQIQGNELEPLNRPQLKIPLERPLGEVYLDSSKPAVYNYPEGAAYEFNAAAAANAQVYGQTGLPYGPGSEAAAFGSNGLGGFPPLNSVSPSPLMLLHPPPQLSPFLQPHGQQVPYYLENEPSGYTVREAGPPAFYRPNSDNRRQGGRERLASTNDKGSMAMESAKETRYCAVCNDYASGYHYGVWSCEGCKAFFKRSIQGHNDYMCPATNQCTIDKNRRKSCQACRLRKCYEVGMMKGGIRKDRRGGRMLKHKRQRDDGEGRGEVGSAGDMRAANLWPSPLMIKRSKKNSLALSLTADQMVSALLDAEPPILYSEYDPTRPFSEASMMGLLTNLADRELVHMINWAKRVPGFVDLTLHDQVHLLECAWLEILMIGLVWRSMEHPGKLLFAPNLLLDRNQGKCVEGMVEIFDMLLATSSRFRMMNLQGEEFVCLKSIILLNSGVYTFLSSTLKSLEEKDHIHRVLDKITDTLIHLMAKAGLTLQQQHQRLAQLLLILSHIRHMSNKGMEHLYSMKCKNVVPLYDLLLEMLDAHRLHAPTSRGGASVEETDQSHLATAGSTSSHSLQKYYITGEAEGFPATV
Thyrotropin receptor (Homo sapiens), sequence (P16473 whole entry, looked up): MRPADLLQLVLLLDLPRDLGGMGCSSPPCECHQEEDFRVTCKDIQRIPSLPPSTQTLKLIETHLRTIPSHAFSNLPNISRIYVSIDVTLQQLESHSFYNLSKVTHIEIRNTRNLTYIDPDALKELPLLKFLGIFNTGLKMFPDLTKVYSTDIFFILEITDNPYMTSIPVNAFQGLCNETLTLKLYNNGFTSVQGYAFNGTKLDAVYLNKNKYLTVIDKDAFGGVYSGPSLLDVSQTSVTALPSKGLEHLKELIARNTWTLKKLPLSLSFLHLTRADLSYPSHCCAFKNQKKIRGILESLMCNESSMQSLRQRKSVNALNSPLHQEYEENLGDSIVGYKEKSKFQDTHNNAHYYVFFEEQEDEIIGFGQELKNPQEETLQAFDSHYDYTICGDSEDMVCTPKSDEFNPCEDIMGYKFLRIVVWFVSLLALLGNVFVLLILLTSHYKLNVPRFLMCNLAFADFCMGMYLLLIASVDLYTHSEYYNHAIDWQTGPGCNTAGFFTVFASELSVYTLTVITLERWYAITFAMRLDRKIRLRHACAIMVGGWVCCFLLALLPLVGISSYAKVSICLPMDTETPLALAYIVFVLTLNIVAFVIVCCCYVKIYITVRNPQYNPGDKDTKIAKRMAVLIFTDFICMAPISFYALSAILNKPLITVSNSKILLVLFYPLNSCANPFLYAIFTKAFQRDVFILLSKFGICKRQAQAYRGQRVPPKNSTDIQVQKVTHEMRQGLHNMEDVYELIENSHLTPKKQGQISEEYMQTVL
Thyrotropin-releasing hormone receptor (Homo sapiens), sequence (P34981 whole entry, looked up): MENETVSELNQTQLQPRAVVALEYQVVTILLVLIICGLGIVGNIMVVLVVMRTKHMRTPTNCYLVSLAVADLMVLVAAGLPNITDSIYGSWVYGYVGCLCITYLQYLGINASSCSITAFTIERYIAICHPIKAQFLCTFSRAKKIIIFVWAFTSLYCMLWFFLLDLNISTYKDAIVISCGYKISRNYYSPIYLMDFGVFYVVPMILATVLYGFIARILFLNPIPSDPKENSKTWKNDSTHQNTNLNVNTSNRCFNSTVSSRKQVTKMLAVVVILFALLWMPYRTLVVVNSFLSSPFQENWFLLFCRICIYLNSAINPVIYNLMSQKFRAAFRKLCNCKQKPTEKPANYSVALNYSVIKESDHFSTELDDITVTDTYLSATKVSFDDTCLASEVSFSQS
Progesterone receptor (Homo sapiens), sequence (P06401 whole entry, looked up): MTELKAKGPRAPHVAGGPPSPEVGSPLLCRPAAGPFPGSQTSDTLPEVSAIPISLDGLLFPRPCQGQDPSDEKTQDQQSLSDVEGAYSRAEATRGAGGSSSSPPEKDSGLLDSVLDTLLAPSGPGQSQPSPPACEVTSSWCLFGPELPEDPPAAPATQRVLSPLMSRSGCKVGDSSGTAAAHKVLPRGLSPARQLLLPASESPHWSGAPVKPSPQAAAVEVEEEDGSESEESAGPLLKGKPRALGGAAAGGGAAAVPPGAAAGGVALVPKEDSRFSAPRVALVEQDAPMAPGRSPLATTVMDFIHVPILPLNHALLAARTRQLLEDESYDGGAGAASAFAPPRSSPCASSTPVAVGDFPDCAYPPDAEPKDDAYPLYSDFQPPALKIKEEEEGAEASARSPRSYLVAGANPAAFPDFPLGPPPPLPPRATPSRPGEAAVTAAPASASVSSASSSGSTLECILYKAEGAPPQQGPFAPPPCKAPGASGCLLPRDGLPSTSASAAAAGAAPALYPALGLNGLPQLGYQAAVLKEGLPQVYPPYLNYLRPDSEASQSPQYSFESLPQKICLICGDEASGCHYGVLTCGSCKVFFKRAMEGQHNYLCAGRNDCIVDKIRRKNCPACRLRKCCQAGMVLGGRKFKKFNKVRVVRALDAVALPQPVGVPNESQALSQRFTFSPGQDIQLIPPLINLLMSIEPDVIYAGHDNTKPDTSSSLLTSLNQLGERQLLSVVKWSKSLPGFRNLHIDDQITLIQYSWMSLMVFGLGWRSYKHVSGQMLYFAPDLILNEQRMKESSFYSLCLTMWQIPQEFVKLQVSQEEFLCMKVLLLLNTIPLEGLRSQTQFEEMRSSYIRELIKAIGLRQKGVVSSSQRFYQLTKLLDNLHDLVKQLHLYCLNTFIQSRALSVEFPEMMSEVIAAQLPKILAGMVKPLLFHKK
Estrogen receptor beta (Homo sapiens), sequence (Q92731 whole entry, looked up): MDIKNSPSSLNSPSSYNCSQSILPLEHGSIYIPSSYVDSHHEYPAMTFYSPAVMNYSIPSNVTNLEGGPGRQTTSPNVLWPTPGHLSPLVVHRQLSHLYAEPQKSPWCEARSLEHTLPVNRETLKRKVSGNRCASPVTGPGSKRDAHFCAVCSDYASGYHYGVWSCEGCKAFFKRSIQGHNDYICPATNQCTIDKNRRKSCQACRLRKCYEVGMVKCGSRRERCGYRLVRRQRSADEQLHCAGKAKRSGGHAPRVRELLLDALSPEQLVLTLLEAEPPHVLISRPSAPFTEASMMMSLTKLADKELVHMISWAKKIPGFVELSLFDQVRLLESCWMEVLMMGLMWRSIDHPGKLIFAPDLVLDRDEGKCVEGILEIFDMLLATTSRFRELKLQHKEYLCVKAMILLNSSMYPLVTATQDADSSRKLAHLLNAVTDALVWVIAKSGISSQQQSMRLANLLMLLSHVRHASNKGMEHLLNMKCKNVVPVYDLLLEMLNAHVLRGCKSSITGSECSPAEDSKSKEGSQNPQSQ

Take `N#CCc1ccc(Cl)cc1Cl`: the Potency entry in [1], in experiment [2], in experiment [3], in experiment [4], in experiment [5] and in experiment [7] was “inactive” in each case. For the same molecule, the Potency result in [8], in experiment [9], in experiment [10], in [11], in [12] and in experiment [13] was “inactive” in each case. Also, the Potency entry in experiment [14], in experiment [15] and in experiment [16] was “inactive” throughout. Besides, the molecule was classed as inactive in experiment [6].

Consider `C[C@@H](O[C@H]1OCCN(Cc2n[nH]c(=O)[nH]2)[C@H]1c1ccc(F)cc1)c1cc(C(F)(F)F)cc(C(F)(F)F)c1`, for which the figures for the Potency in experiment [1], in experiment [3] and in experiment [4] were 13.3 µM (active), 26.6 µM (active) and 29.8 µM (active), respectively. The Potency entry in [17], in experiment [18], in experiment [8], in experiment [13], in experiment [15] and in [16] was “inactive” each time. In addition, the molecule was called inactive in [6] and in experiment [19].

On to `C[C@@H]1CC(=O)NN=C1c1ccc(NN=C(C#N)C#N)cc1`, for which the Potency in experiment [1] was 13.3 µM (active); in experiment [2] it was 23.7 µM (active) and 13.3 µM (active); in [8] it was 26.6 µM (active). Further, the Potency result in experiment [3], in experiment [18], in experiment [4], in experiment [5], in experiment [7] and in experiment [9] was “inactive” in each case. Further, the Potency entry in [11], in [12], in [13], in [14], in experiment [15] and in experiment [16] was “inactive” throughout. In addition, the molecule was called inactive in experiment [6].

`CC(C)C[C@H](NC(=O)[C@H](CCc1ccccc1)NC(=O)CN1CCOCC1)C(=O)N[C@@H](Cc1ccccc1)C(=O)N[C@@H](CC(C)C)C(=O)[C@@]1(C)CO1`: the Potency in experiment [1] was 0.0119 µM (active); in [2] it was 1.19 µM (active); in experiment [3] it was 0.266 µM (active). Further, the Potency entry in [5], in experiment [7], in experiment [8], in [11], in [13] and in [14] was “inactive” each time. For the same molecule, the Potency entry in experiment [15] and in [16] was “inactive” each time. In addition, the molecule was classed as inactive in [6] and in experiment [19].

Turning to `CC(CO)CO`, the Potency entry in experiment [1], in experiment [2], in experiment [3], in [4], in [5] and in experiment [7] was “inactive” throughout. Besides, the Potency entry in [8], in experiment [9], in experiment [10], in experiment [11], in [12] and in [13] was “inactive” each time. Moreover, the Potency result in experiment [14], in experiment [15] and in experiment [16] was “inactive” in each case. The result in experiment [6] and in experiment [19] was inactive.
